Data published in the supplement of paper PMC8866396.
± gives the standard deviation of the averaged measurements.

Assays:
IL-6-GFP PC-9GR = assay: cell viability (CCK-8 OD) relative to DMSO control (fraction of control); higher = more viable cells; conditions: compound concentration: 10 uM; treatment time: 48 h
Procedure, shortened: (§1)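 Compounds from a purchased library of 510 were each tested at a final 10 μM for 48 h on PC-9 and PC-9GR lung cancer cells plated at 3000 cells/well in 96-well plates. These cells overexpressed IL-6-GFP from a lentiviral construct. Viability came from CCK-8 absorbance, given as the optical density of each well over that of the vehicle control well, across independent replicates numbering two.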

IL-6-GFP PC-9 = assay: as above; conditions: compound concentration: 10 uM; treatment time: 48 h
Procedure, shortened: as §1

Row | Compound | cell viability (IL-6-GFP PC-9GR) | cell viability (IL-6-GFP PC-9)
1 | CC(C)CC(NC(=O)C(Cc1ccccc1)NC(=O)c1cnccn1)B(O)O (stereo unspecified) [Bortezomib (PS-341)] | 0.105 ± 0.11 | 0.14 ± 0.057
2 | C=C1C(=O)OC2C1CCC(=C)C1CCC(=C)C12 (stereo unspecified) [Dehydrocostus Lactone] | 0.75 ± 0.052 | 0.808 ± 0.077
3 | Nc1nc(CC(=O)Nc2ccc(CCNCC(O)c3ccccc3)cc2)cs1 (stereo unspecified) [Mirabegron] | 1.09 ± 0.19 | 0.791 ± 0.035
4 | CC(=O)Oc1ccccc1C(=O)O [Aspirin] | 1.05 ± 0.027 | 1.23 ± 0.12
5 | Nc1ccc(S(=O)(=O)Nc2ccnn2-c2ccccc2)cc1 [Sulfaphenazole] | 1.15 ± 0.36 | 1.29 ± 0.11
6 | CCS(=O)(=O)O.COC(=O)c1ccc2c(c1)NC(=O)/C2=C(\Nc1ccc(N(C)C(=O)CN2CCN(C)CC2)cc1)c1ccccc1 [Nintedanib Ethanesulfonate Salt] | 0.8 ± 0.075 | 0.782 ± 0.023
7 | CC12C=CC(=O)C=C1CCC1C3CC(O)C(O)(C(=O)CO)C3(C)CC(O)C12F (stereo unspecified) [Triamcinolone] | 1.06 ± 0.13 | 0.805 ± 0.086
8 | COc1cc2c3cc1Oc1c(OC)c(OC)cc4c1C(Cc1ccc(O)c(c1)Oc1ccc(cc1)CC3N(C)CC2)N(C)CC4 (stereo unspecified) [Berbamine] | 0.891 ± 0.25 | 1.08 ± 0.14
9 | CC1CCC2(C(=O)OC3OC(COC4OC(CO)C(OC5OC(C)C(O)C(O)C5O)C(O)C4O)C(O)C(O)C3O)CCC3(C)C(=CCC4C5(C)CC(O)C(O)C(C)(CO)C5CCC43C)C2C1C (stereo unspecified) [Asiaticoside] | 1.06 ± 0.2 | 1.17 ± 0.021
10 | O=NN(CCCl)C(=O)NC1CCCCC1 [Lomustine] | 1.05 ± 0.07 | 0.9506 ± 0.0079
11 | Cl.N=C1CCCN1Cc1[nH]c(=O)[nH]c(=O)c1Cl.O=c1[nH]c(=O)n(C2CC(O)C(CO)O2)cc1C(F)(F)F.O=c1[nH]c(=O)n(C2CC(O)C(CO)O2)cc1C(F)(F)F (stereo unspecified) | 0.556 ± 0.067 | 0.812 ± 0.28
12 | Cc1cn(-c2cc(NC(=O)c3ccc(C)c(Nc4nccc(-c5cnccn5)n4)c3)cc(C(F)(F)F)c2)cn1 [Radotinib] | 0.7942 ± 0.0035 | 1.1 ± 0.038
13 | CC1=C(CC(=O)O)c2cc(F)ccc2/C1=C\c1ccc(S(C)=O)cc1 (stereo unspecified) [Sulindac] | 1.12 ± 0.075 | 0.821 ± 0.32
14 | CCOC(=O)c1ccc(OC(=O)CCCCCNC(=N)N)cc1.CS(=O)(=O)O [Gabexate Mesylate] | 1.14 ± 0.069 | 0.801 ± 0.071
15 | CN1C(C(=O)Nc2ccccn2)=C(O)c2sccc2S1(=O)=O [Tenoxicam] | 1.16 ± 0.15 | 1.21 ± 0.1
16 | Cc1coc2c1C(=O)C(=O)c1c-2ccc2c1CCCC2(C)C [Tanshinone IIA] | 1.37 ± 0.095 | 0.705 ± 0.19
17 | Cc1ccc(C(=O)c2ccc(CC(=O)O)n2C)cc1 [Tolmetin] | 1.11 ± 0.13 | 1.29 ± 0.02
18 | O=C(/C=C/C=C/c1ccc2c(c1)OCO2)N1CCCCC1 [Piperine] | 1.33 ± 0.093 | 1.47 ± 0.33
19 | CC1Oc2cc(cnc2N)-c2c(nn(C)c2C#N)CN(C)C(=O)c2ccc(F)cc21 (stereo unspecified) | 0.802 ± 0.14 | 0.945 ± 0.12
20 | CS(=O)(=O)CCNCc1ccc(-c2ccc3ncnc(Nc4ccc(OCc5cccc(F)c5)c(Cl)c4)c3c2)o1.Cc1ccc(S(=O)(=O)O)cc1.Cc1ccc(S(=O)(=O)O)cc1 | 1.18 ± 0.056 | 0.708 ± 0.033

Row | Compound | cell viability (IL-6-GFP PC-9GR) | cell viability (IL-6-GFP PC-9)
21 | Cc1c(-c2ccc(-c3ccccc3F)cc2)nc2ccc(F)cc2c1C(=O)O [Brequinar] | 0.402 ± 0.11 | 0.42356 ± 0.00032
22 | CC(=O)OC1CCC2(C)C(=CCC3C2CCC2(C)C(c4cccnc4)=CCC32)C1 (stereo unspecified) [Abiraterone Acetate] | 1.48 ± 0.41 | 0.929 ± 0.21
23 | N#Cc1ccc(C2CCCc3cncn32)cc1 (stereo unspecified) [Fadrozole] | 0.6645 ± 0.0044 | 1.18 ± 0.074
24 | O=C([O-])Cc1ccccc1Nc1c(Cl)cccc1Cl.[K+] [Diclofenac Potassium] | 1.25 ± 0.21 | 1.13 ± 0.18
25 | CCS(=O)(=O)N1CC(CC#N)(n2cc(-c3ncnc4[nH]ccc34)cn2)C1.O=P(O)(O)O [Baricitinib phosphate] | 0.391 ± 0.7 | 1.0937 ± 7.8e-05
26 | CCCCOc1ccc(CC(=O)NO)cc1 [Bufexamac] | 1.2 ± 0.39 | 0.928 ± 0.073
27 | COc1cccc2c1C(=O)c1c(O)c3c(c(O)c1C2=O)CC(O)(C(=O)CO)CC3OC1CC(N)C(O)C(C)O1.Cl (stereo unspecified) [Epirubicin HCl] | 0.141 ± 0.14 | 0.1407 ± 0.00071
28 | CC(Oc1cc(-c2cnn(C3CCNCC3)c2)cnc1N)c1c(Cl)ccc(F)c1Cl (stereo unspecified) | 0.43 ± 0.21 | 0.529 ± 0.15
29 | COc1cc(C2c3cc4c(cc3C(OC3OC5COC(C)OC5C(O)C3O)C3COC(=O)C23)OCO4)cc(OC)c1O (stereo unspecified) [Etoposide] | 0.779 ± 0.033 | 0.537 ± 0.17
30 | O=C(NCC1CN(c2ccc(N3CCOCC3=O)cc2)C(=O)O1)c1ccc(Cl)s1 (stereo unspecified) [Rivaroxaban] | 0.949 ± 0.11 | 0.98 ± 0.11
31 | COc1cc(CNC(=O)CCCC/C=C\C(C)C)ccc1O [Zucapsaicin] | 0.332 ± 0.62 | 1.22 ± 0.092
32 | CNCC(O)C(O)C(O)C(O)CO.Cc1c(Nc2ncccc2C(=O)O)cccc1C(F)(F)F [Flunixin Meglumin] | 1.15 ± 0.12 | 0.964 ± 0.087
33 | CCOc1ccccc1OCCNC(C)Cc1ccc(OC)c(S(N)(=O)=O)c1 (stereo unspecified) [Tamsulosin] | 1.37 ± 0.042 | 1.316 ± 0.0058
34 | CCC1(O)CC2CN(CCc3c([nH]c4ccccc34)C(C(=O)OC)(c3cc4c(cc3OC)N(C=O)C3C(O)(C(=O)OC)C(OC(C)=O)C5(CC)C=CCN6CCC43C65)C2)C1 (stereo unspecified) [Vincristine] | 0.556 ± 0.22 | 0.631 ± 0.041
35 | C=CC1CN2CCC1CC2C(O)c1ccnc2ccc(OC)cc12.Cl.O.O (stereo unspecified) [Quinine HCl Dihydrate] | 1.2 ± 0.21 | 1.19 ± 0.04
36 | CN(N=O)C(=O)NC1C(O)OC(CO)C(O)C1O (stereo unspecified) [Streptozotocin (STZ)] | 1.23 ± 0.087 | 0.636 ± 0.052
37 | CC(C)=CCCC(C)(OC1OC(CO)C(O)C(O)C1O)C1CCC2(C)C1C(O)CC1C3(C)CCC(O)C(C)(C)C3C(OC3OC(CO)C(O)C(O)C3O)CC12C (stereo unspecified) [Ginsenoside Rg1] | 1.16 ± 0.26 | 1.15 ± 0.17
38 | COC(=O)CC(O)(CCCC(C)(C)O)C(=O)OC1C(OC)=CC23CCCN2CCc2cc4c(cc2C13)OCO4 (stereo unspecified) [Homoharringtonine] | 0.275 ± 0.17 | 0.358 ± 0.042
39 | CS(=O)(=O)Nc1cc2occ(NC=O)c(=O)c2cc1Oc1ccccc1 [Iguratimod] | 1.46 ± 0.37 | 1.02 ± 0.19
40 | O=c1[nH]cc(F)c(=O)[nH]1 [Fluorouracil (5-Fluoracil, 5-FU)] | 0.731 ± 0.011 | 0.537 ± 0.12

Row | Compound | cell viability (IL-6-GFP PC-9GR) | cell viability (IL-6-GFP PC-9)
41 | CNC(=NC#N)NCCSCc1nc[nH]c1C [Cimetidine] | 1.56 ± 0.74 | 1.15 ± 0.23
42 | CC1(C(=O)O)CCC2(C)CCC3(C)C(=CC(=O)C4C5(C)CCC(OC6OC(C(=O)O)C(O)C(O)C6OC6OC(C(=O)O)C(O)C(O)C6O)C(C)(C)C5CCC43C)C2C1.N.N (stereo unspecified) [Diammonium Glycyrrhizinate] | 1.11 ± 0.22 | 1.19 ± 0.07
43 | CS(=O)(=O)O.Cc1ccc(NC(=O)c2ccc(CN3CCN(C)CC3)cc2)cc1Nc1nccc(-c2cccnc2)n1 [Imatinib Mesylate (STI571)] | 1.26 ± 0.07 | 1.1 ± 0.1
44 | FC(F)(F)c1ccc(CNc2ccc(Cc3c[nH]c4ncc(Cl)cc34)cn2)cn1 [Pexidartinib (PLX3397)] | 0.789 ± 0.2 | 0.898 ± 0.048
45 | CC(=O)[N-]S(=O)(=O)c1ccc(N)cc1.[Na+] [Sulfacetamide Sodium] | 0.982 ± 0.12 | 1.1 ± 0.014
46 | Cc1nnc(C(=O)NC(C)(C)c2nc(C(=O)NCc3ccc(F)cc3)c([O-])c(=O)n2C)o1.[K+] [Raltegravir potassium] | 1.37 ± 0.48 | 1.12 ± 0.16
47 | OCC1OC(c2ccc(Cl)c(Cc3ccc(OC4CCOC4)cc3)c2)C(O)C(O)C1O (stereo unspecified) | 1.05 ± 0.13 | 0.905 ± 0.058
48 | COC1OC2OC3(C)CCC4C(C)CCC(C1C)C24OO3 (stereo unspecified) [Artemether] | 1.29 ± 0.17 | 1.29 ± 0.052
49 | CCC(C)C(=O)OC1CC(C)C=C2C=CC(C)C(CCC3CC(O)CC(=O)O3)C21 (stereo unspecified) [Lovastatin] | 1.23 ± 0.028 | 0.619 ± 0.019
50 | CNNCc1ccc(C(=O)NC(C)C)cc1.Cl [Procarbazine HCl] | 1.02 ± 0.16 | 1.17 ± 0.042
51 | CCN(CC)CCNC(=O)c1c(C)[nH]c(/C=C2\C(=O)Nc3ccc(F)cc32)c1C.O=C(O)CC(O)C(=O)O [Sunitinib Malate] | 1.01 ± 0.063 | 0.453 ± 0.52
52 | Cc1c(Cl)cccc1Nc1ccccc1C(=O)O [Tolfenamic Acid] | 1.39 ± 0.44 | 1.18 ± 0.046
53 | COc1cccc2c1C(=O)c1c(O)c3c(c(O)c1C2=O)CC(O)(C(=O)CO)CC3OC1CC(N)C(O)C(C)O1.Cl (stereo unspecified) [Doxorubicin (Adriamycin) HCl] | 0.159 ± 0.12 | 0.136 ± 0.03
54 | NC1CN(c2c(F)cc3c(=O)c(C(=O)O)cn(C4CC4F)c3c2Cl)CC12CC2.NC1CN(c2c(F)cc3c(=O)c(C(=O)O)cn(C4CC4F)c3c2Cl)CC12CC2.O.O.O (stereo unspecified) [Sitafloxacin Hydrate] | 1.11 ± 0.072 | 1.01 ± 0.042
55 | Cc1cccn2c(=O)c(-c3nnn[n-]3)cnc12.[K+] [Pemirolast potassium] | 1.24 ± 0.25 | 1.23 ± 0.31
56 | Nc1nnc(-c2cccc(Cl)c2Cl)c(N)n1 [Lamotrigine] | 1.12 ± 0.3 | 1.05 ± 0.16
57 | CCc1nc(C(N)=O)c(Nc2ccc(N3CCC(N4CCN(C)CC4)CC3)c(OC)c2)nc1NC1CCOCC1 [Gilteritinib (ASP2215)] | 0.333 ± 0.021 | 0.315 ± 0.11
58 | C/C=C(/C)C(=O)OC1C(OC(C)=O)C2(CO)C(O)CC3(C)C(=CCC4C5(C)CCC(OC6OC(C(=O)O)C(OC7OC(CO)C(O)C(O)C7O)C(O)C6OC6OC(CO)C(O)C(O)C6O)C(C)(CO)C5CCC43C)C2CC1(C)C (stereo unspecified) [Escin] | 0.999 ± 0.079 | 1.14 ± 0.22
